The source of these data is PubChem BioAssay (NCATS).

Results filed as inconclusive are left out. Active and inactive are the calls of the source. The call rests on the fitted dose curve; in most records, active means well fitted inhibition curve with a large enough effect; inconclusive means small, poorly fitted or top-dose-only effect; inactive means flat fitted curve, though single readings scatter.
On the % scale 0 is the no-effect control and ±100 the full control effect; potency means the concentration at half of the fitted maximal effect.

The test system of this test is HEK293. Put plainly: Cytotoxic Profiling of Annotated Libraries Using Quantitative High-Throughput Screening (AID 1296008). Further: nearly all actives have a fitted effect of over 60% in size. The conditions noted are these: Five cell lines viability, CellTiter-Glo ATP luminescence, 48-72 h; max response: active compounds read low. The method, boiled down:
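Cells exposed to compounds for 48 or 72 hr at 37 degrees Celsius. Viability read as ATP-coupled luminescence with CellTiter-Glo after 10 min at room temperature.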
In general terms: Cellular ATP, detected with luciferase, serves as a proxy for viable cell number.
Take `Cc1[nH]c2ccccc2c1CCNC(=O)c1ccccc1F`: the max response is 2.26% (inactive).

`C/C=C/c1ccc2oc(-c3ccc(O)c(OC)c3)c(C)c2c1`: the max response is -4.11% (inactive).

Turning to `NC(=O)[C@H](O[C@@H]1O[C@H](CO)[C@@H](O)[C@H](O)[C@H]1O)c1ccccc1`, the max response is -3.01% (inactive).

As for `N[C@@]1(C(=O)O)CC[C@H]2[C@H](C(=O)O)[C@H]21`, the max response was 4.28% (inactive).

Turning to `COc1cc(C2c3cc4c(c(O)c3CC(CO)C2C(=O)O)OCO4)cc(OC)c1O` (configuration not stated), the Potency was 2.24 µM (active).

As to `O=S(=O)(Nc1ccccn1)c1ccc(N=Cc2c(O)[nH]c3ccc4ncsc4c23)cc1`, the max response was -3.48% (inactive).

On to `C[C@H](NC(c1cccc(C[P+](=O)O)c1)[C@H](C)O)c1ccc(Cl)c(Cl)c1` (some centres not stated), for which the max response was -17.8% (inactive).

On to `O=C1CSc2ccccc2N1Cc1cccc(C(F)(F)F)c1`, for which the max response is -20.3% (inactive).

For the compound `C/C=C1\[C@H](O[C@@H]2O[C@H](CO)[C@@H](O)[C@H](O)[C@H]2O)OC=C2C(=O)OCCc3ccc(O)c(c3)Oc3ccc(cc3)CCOC(=O)C[C@H]21`, the max response was -25.1% (inactive).

For `CN1CCN(Cc2ccc(-c3cnc4[nH]cc(-c5ccc6[nH]ccc6c5)c4c3)cc2)CC1`, the Potency is 6.51 µM (active).

Regarding `CC/C=C\C/C=C\C/C=C\CCCCCCCC(=O)OCC(O)COC1OC(CO)C(O)C(O)C1O` (configuration not stated), the max response was -1.09% (inactive).

Take `Cc1cc(Nc2cc(N3CCN(C)CC3)nc(/C=C/c3ccccc3)n2)n[nH]1`: the Potency was 3.66 µM (active).

In the case of `CC(C)C(CO)Nc1nc(Nc2ccc(C(=O)O)c(Cl)c2)c2ncn(C(C)C)c2n1` (configuration not stated), the max response was -4.16% (inactive).

With `COc1cc(Nc2nc3ccccc3nc2NS(=O)(=O)c2ccc(NC(=O)c3ccc(OC)c(C)c3)cc2)cc(OC)c1`, the max response was 1.81% (inactive).

For the compound `Cc1c2cc(c(C(=O)O)c1C)OC1OC(C(O)C(O)C1O)C(O)C(O)C1OC(O2)C(O)C(O)C1O` (configuration not stated), the max response is -0.813% (inactive).

Consider `CC(=O)OC[C@@]12C(=O)C[C@@H](C)[C@]3(C[C@@H](c4ccoc4)O[C@H]3OC(C)=O)[C@H]1CCC[C@]21CO1`, for which the max response is -5.69% (inactive).

As to `CNC(=S)NS(=O)(=O)c1cc(CCNC(=O)c2cc(Cl)ccc2OC)ccc1OC`, the max response was 0.225% (inactive).

As for `Cc1[nH]nc(C(F)(F)F)c1Cc1sc2c(c1C(=O)N1C[C@](C)(O)CO1)c(=O)n(C)c(=O)n2C(C)C`, the Potency is 0.0517 µM (active).

As for `O=C1OCc2cc3cccc(O[C@@H]4O[C@H](CO)[C@@H](O)[C@H](O)[C@H]4O)c3c(O)c21`, the max response is -24.4% (inactive).

On to `C[C@@H]1C(=O)O[C@H]2[C@@H](O)C34[C@H]5C[C@@H](C(C)(C)C)C36[C@@H](OC(=O)[C@@H]6O)O[C@@]4(C(=O)O5)[C@@]12O` (some centres not stated), for which the max response is -1.43% (inactive).

As to `CC1OC(O[C@H]2CC[C@@]3(C)C(CC[C@]4(C)C3CC=C3C5CC(C)(C)CC[C@]5(C(=O)OC5OC(CO)C(OC6OC(COC7OCC(O)C(O)C7O)C(O)C(O)C6O)C(O)C5O)CC[C@]34C)C2(C)C)C(O)C(O)C1OC1OCC(OC2OCC(O)C(O)C2O)C(O)C1O` (some centres not stated), the max response was 1.98% (inactive).

For the compound `CC(C)Oc1ccc(C(=O)NC(CNC(=O)CN(C)C)Cc2ccc(-c3cn4cccc(C(C)O)c4n3)cc2)cc1Cl` (configuration not stated), the Potency was 0.206 µM (active).

For `CC[C@@](C)(Nc1ccnc(-c2c[nH]c3ncccc23)n1)C(=O)NCC(F)(F)F`, the max response is -4.43% (inactive).

For `C=C(C(=O)OC)C1C(O)CC2(C)C(=O)CCC(O)(CO)C2C1O` (configuration not stated), the max response was -2.27% (inactive).

As to `COc1cc2ncnc(Nc3ccc(O)cc3)c2cc1OC`, the max response was -8.09% (inactive).

As for `CC(=O)NCC(=O)N1C2CCC1c1cc(Nc3ncc(C(F)(F)F)c(NC4CCC4)n3)ccc12` (configuration not stated), the Potency was 2.59 µM (active).

With `CNC(=O)c1ccccc1Nc1nc(Nc2ccc3c(c2OC)CCCC(N2CCN(CCO)CC2)C3)ncc1Cl` (configuration not stated), the Potency was 5.17 µM (active).

As for `CCN1CCN(Cc2ccc(Nc3ncc(F)c(-c4cc(F)c5nc(C)n(C(C)C)c5c4)n3)nc2)CC1`, the Potency is 3.66 µM (active).

On to `C[C@H](C(=O)NC1CCCC1)N(C(=O)Cn1nnc(-c2ccc3c(c2)OCO3)n1)C1CCCCC1`, for which the max response is 2.96% (inactive).

As to `COc1cc2c3c(cc4ccccc4c3c1O)NC2=O`, the max response was -10.3% (inactive).

For `CCNC(=O)C1OC(n2cnc3c(N)nc(NCCc4ccc(CCC(=O)O)cc4)nc32)C(O)C1O` (configuration not stated), the max response is 0.517% (inactive).

As to `CCN1CCN(Cc2ccc(NC(=O)Nc3ccc(Oc4cc(NC)ncn4)cc3)cc2C(F)(F)F)CC1`, the max response was -109% (inactive).
